Test results reported in PubChem BioAssay (NCI).
About 83,000 compounds went through this panel and 20% of them were active in at least one assay; those are over-represented in the sample as a whole.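 Compound tested at a single concentration for 48 hours in 96-well plates; a percent growth value below 10 was scored as active.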 A number with no mark means an inactive call. Calls of active or inactive are those of the source.

Tests used:
Test in all cases: NCI-60 one-dose screen, 48 h (100 = growth as untreated, 0 = no growth, -100 = all killed)
[1] = test system: NCI-H23 lung; details: 10 µM unless noted
[2] = test system: NCI-H226 lung; details: 10 µM unless noted
[3] = test system: DU-145 prostate; details: 10 µM unless noted
[4] = test system: MDA-MB-231 breast; details: 10 µM unless noted
[5] = test system: M14 melanoma; details: 10 µM unless noted
[6] = test system: HCT-15 colon; details: 10 µM
[7] = test system: HT29 colon; details: 10 µM unless noted
[8] = test system: PC-3 prostate; details: 10 µM unless noted
[9] = test system: UACC-62 melanoma; details: 10 µM unless noted
[10] = test system: LOX IMVI melanoma; details: 10 µM unless noted
[11] = test system: SK-MEL-28 melanoma; details: 10 µM unless noted
[12] = test system: OVCAR-8 ovarian; details: 10 µM unless noted
[13] = test system: OVCAR-5 ovarian; details: 10 µM unless noted
[14] = test system: SK-OV-3 ovarian; details: 10 µM unless noted
[15] = test system: OVCAR-3 ovarian; details: 10 µM unless noted
[16] = test system: NCI/ADR-RES ovarian; details: 10 µM unless noted
[17] = test system: MCF7 breast; details: 10 µM unless noted
[18] = test system: KM12 colon; details: 10 µM unless noted
[19] = test system: SF-268 CNS; details: 10 µM unless noted
[20] = test system: SW-620 colon; details: 10 µM unless noted

Compound: O=C(CCF)c1ccc(O)cc1
- growth [1]: 94%
- growth [2]: 105%
- growth [3]: 105%
- growth [4]: 113%
- growth [5]: 106%
- growth [6]: 102%
- growth [7]: 98.2%
- growth [8]: 98%
- growth [9]: 106%
- growth [10]: 95%
- growth [11]: 113%
- growth [12]: 99.2%
- growth [13]: 96.7%
- growth [14]: 103%
- growth [15]: 109%
- growth [16]: 105%
- growth [17]: 101%
- growth [18]: 106%

Compound: O=C(N/N=C/c1ccc(N(CCCl)CCCl)cc1)c1cc(=O)[nH]c(=O)[nH]1
- growth [1]: 79.7%
- growth [2]: 5.48% (active)
- growth [3]: 91.4%
- growth [19]: 95.2%
- growth [5]: 103%
- growth [6]: 97.8%
- growth [7]: 101%
- growth [8]: 89.2%
- growth [10]: 93.4%
- growth [11]: 116%
- growth [12]: 93.5%
- growth [13]: 134%
- growth [15]: 115%
- growth [16]: 108%
- growth [20]: 108%
- growth [17]: 74.5%
- growth [18]: 111%

Compound: O=C(NCc1ccc([N+](=O)[O-])cc1)Nc1ccc(S(=O)(=O)F)cc1
- growth [1]: 81.3%
- growth [2]: 63.7%
- growth [3]: 102%
- growth [4]: 80.4%
- growth [19]: 89.9%
- growth [5]: 93.5%
- growth [6]: 87.1%
- growth [7]: 91.9%
- growth [8]: 74.6%
- growth [9]: 65.1%
- growth [10]: 92.9%
- growth [11]: 96%
- growth [12]: 80%
- growth [13]: 83.9%
- growth [14]: 94.9%
- growth [15]: 87%
- growth [16]: 78.3%
- growth [20]: 91.8%
- growth [17]: 83.7%
- growth [18]: 84.2%
